Compound activity: PubChem BioAssay, several laboratories
ARNT TACC3 PPI – ARNT/TACC3 interaction disruption. AlphaScreen His-ARNT PAS-B/GST-TACC3 binding, luminescence; TACC3 fragment carries E629A point mutation. inhibition, % at 9.99 µM. actives 0.66% (n = 390,000). Q9Y6A5;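 active = mean inhibition of replicates at least 50% and at least half of replicates each reaching 50%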;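 note: 0% = complete ARNT plus TACC3 wells and 100% = ARNT alone without TACC3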
PglD DTNB – PglD (C. jejuni) enzyme inhibition; purified PglD enzyme, DTNB colorimetric CoA detection; inhibition, % at 12.5 µM; actives 0.098% (n = 360,000); AID 602405; in the data active = inhibition above about 16%, passing the limit was not always enough
ERp5 inh – inhibitors of human ERp5. AID 651711. ERp5 insulin aggregation, absorbance 650 nm, 90 min. Q15084. inhibition, % at 9.99 µM. actives 0.05% (n = 350,000);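 active = mean replicate inhibition above about 25%, with every replicate also reaching it, limit read from the data, passing the limit was not always enough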
Target sequence (Q15084 whole entry, looked up): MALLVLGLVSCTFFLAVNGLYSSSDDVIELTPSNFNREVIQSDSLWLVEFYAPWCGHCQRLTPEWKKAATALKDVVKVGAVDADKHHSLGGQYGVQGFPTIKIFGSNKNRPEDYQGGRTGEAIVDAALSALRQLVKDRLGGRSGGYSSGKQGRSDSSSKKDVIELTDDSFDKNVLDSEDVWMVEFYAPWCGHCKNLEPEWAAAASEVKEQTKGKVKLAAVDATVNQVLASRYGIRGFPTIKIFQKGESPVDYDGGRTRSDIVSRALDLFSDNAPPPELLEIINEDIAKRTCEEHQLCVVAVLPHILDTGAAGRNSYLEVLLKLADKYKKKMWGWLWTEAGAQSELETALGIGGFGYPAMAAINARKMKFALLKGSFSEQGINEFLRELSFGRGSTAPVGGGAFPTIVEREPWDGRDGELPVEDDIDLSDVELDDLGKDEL
CendR NRP1 mod – modulators of CendR peptide binding to human neuropilin-1. O14786. FAM-RPARPAR peptide binding to NRP-1, fluorescence polarization. inhibition, % at 25 µM. actives 0.85% (n = 360,000). AID 602438;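 active = inhibition or corrected inhibition above about 18%, plus a signal ratio from 0.5 to 1.5, limit read from the data, passing the limit was not always enough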
ALR H2O2 inh – blocks human ALR sulfhydryl oxidase activity; purified ALR, DTT oxidation, H2O2 HRP-luminol luminescence; AID 485317; actives 3.8% (n = 290,000); inhibition, % (concentration not given with the values); P55789;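 active = mean replicate inhibition above about 79%, with every replicate also reaching it, limit read from the data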
PDI inh – PDI (human) enzyme inhibition | actives 0.052% (n = 350,000) | P07237 | PDI insulin aggregation turbidity, A650, 90 min | inhibition, % at 10 µM;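 active = mean inhibition across replicates of 30% or more, whatever share of single replicates reach that level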
Starred values were filed as active, the others as inactive; / = not tested or not shown; ! = not confirmed by another sample. The sample as a whole holds a higher share of hits than the screen did.

SMILES	ARNT TACC3 PPI	PglD DTNB	ERp5 inh	CendR NRP1 mod	ALR H2O2 inh	PDI inh
c1ccc2c(-c3csc(-c4ccncc4)n3)c[nH]c2c1	-13	-6	2	0	99*	0
COCC(=O)N(C)C[C@H]1Oc2cc(C#CCN(C)C)ccc2S(=O)(=O)N([C@@H](C)CO)C[C@@H]1C	-3	3	1	/	/	/
Cn1c(SCc2cccc([N+](=O)[O-])c2)nc2c(c1=O)SCC2	6	/	1	8	99*	3
Cc1cccc(N2CCN(C(=O)C3(S(=O)(=O)c4ccc(Cl)cc4)CC3)CC2)c1C	50*	/	-1	-3	0	9
CCCNC(=O)N1[C@H](C#N)[C@@H](c2ccccc2-c2ccccc2F)[C@@H]1CO	/	/	4	/	/	/
O=C(N[C@@H](Cc1ccccc1)C(=O)OCc1ccccc1)c1nc[nH]c1C(=O)NC(c1ccccc1)c1ccccc1	1	3	2	27*	1	-6
Oc1ccc(-c2nccc(-c3ccc(Cl)cc3Cl)n2)cc1	-2	/	1	40*	22	5
O=C(Cn1c(C(F)(F)F)nc2ccccc21)c1ccc(F)cc1	-20	-3	/	13	92*	-8
S=c1nc(-c2cccc(Br)c2)[nH][nH]1	4	-1	2	-3	99*	0
O=C1OCC2=Nc3cccc4cccc(c34)N12	/	/	7	/	/	/
Cc1ccc(O)c(-c2cc(C(=O)Nc3ccc(S(=O)(=O)Nc4nc(C)cc(C)n4)cc3)[nH]n2)c1	-8	/	/	29*	44	11
C[C@@H]1CCCCO[C@@H](CN(C)C(=O)Nc2ccc(C(F)(F)F)cc2)[C@H](C)CN([C@@H](C)CO)C(=O)c2cc(NC(=O)Nc3ccc(F)cc3)ccc2O1	-5	0	-1	/	/	/
C[C@@H]1CN([C@@H](C)CO)C(=O)c2cc(NS(=O)(=O)c3cccs3)ccc2O[C@H]1CN(C)Cc1ccncc1	-9	-2	-8	/	/	/
COc1ccc(NC(=O)CSc2ccc(F)cc2)cc1S(=O)(=O)N1CCCCC1	-4	/	/	8	-2	-4
CCS(=O)(=O)N1CC(=O)N2[C@H](C1)[C@@H](c1ccc(C#CCC3CCCC3)cc1)[C@@H]2CO	/	/	1	/	/	/
C[C@H]1CCCCO[C@H](CN(C)C(=O)c2ccccc2)[C@@H](C)CN([C@@H](C)CO)C(=O)c2cc(NC(=O)Nc3ccc(F)cc3)ccc2O1	5	8	0	/	/	/
O=C(Nc1ccc2c(c1)OCCO2)Nc1ccc2c(c1)OCO2	3	/	3	8	-2	-1
CC1CCCN(S(=O)(=O)c2ccc(Br)s2)C1 (centres undefined)	-1	1	5	-35	/	-2
c1cc(CNc2ccc3c(c2)OCO3)ccn1	31	4	/	30*	87*	-19
N#CCS(=O)(=O)c1ccccc1	0	2	-2	24*	-4	1
O=C(C[C@H]1CC[C@@H](NC(=O)Nc2ccc(C(F)(F)F)cc2)[C@@H](CO)O1)NCCN1CCCC1	0	-2	4	/	/	/
CC(=O)N(C1=C(O)c2ccccc2C(=O)C1=O)C1CCCCC1	3	0	-1	-3	4	-2
Oc1cc2c(c(Cl)c1O)CCNCC2c1ccccc1 (centres undefined)	1	0	4	18	99*	-5
Cc1cc(C)nc(NS(=O)(=O)c2ccc(NC(=O)c3nn(-c4ccccc4)ccc3=O)cc2)n1	-2	-2	7	7	/	4
Cc1ccc(/C=c2\sc3nc(-c4cccnc4)nn3c2=O)cc1	-1	-3	/	-8	91*	-6
O=C(C[C@@H]1CC[C@@H]2[C@H](COC[C@@H](O)CN2C(=O)Nc2ccc(C(F)(F)F)cc2)O1)NCCc1ccncc1	-15	1	-3	/	/	/
CCOC(=O)C1CCN(S(=O)(=O)c2cccc(-c3cn4ccccc4n3)c2)CC1	-8	6	/	0	99*	-6
COc1ccc(OC)c(NC(=O)COC(=O)CCNc2ccccc2OC)c1	1	-3	1	15	98*	-12
Cc1ccc(/C=N/NC(=O)CSc2nnc(-c3ccc(Cl)cc3)n2-c2ccccc2)o1	-5	/	/	43*	/	-29
CCc1cc(=O)oc2c(CN3CCCC3)c(O)c(Cl)cc12	-6	4	/	1	5	26
